Among all 190,000 compounds or so, about 930 (0.49%) were called active. Some of the results follow. Measured potencies and affinities stand elsewhere. Unmarked numbers belong to inactive results.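 How the source made its calls: active means z-score of insulin promoter reporter brightness in nuclei below -3 at 5 µM, with at least 500 cells counted; inconclusive means wells with under 500 cells, flagged as toxic or sparse; inactive means the rest.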

The assay is described as follows: insulin promoter down-regulators in MIN6 cells, imaging, high-content screening, mouse beta cells (AID 1628). As to conditions: MIN6 insulin promoter GFP reporter, at 5 µM, active compounds read low.
As for `N#Cc1cccc(NC(=O)COC(=O)CCc2nc3ccccc3c(=O)[nH]2)c1`, the z-score is 1.59.

Consider `COc1ccc(NC(=S)N(CCCN2CCC(C)CC2)Cc2cccs2)cc1`, for which the z-score was 1.67.

As for `CCCN1CC=C2C(C#N)=C(N)C(C#N)(C#N)C(c3cccc(OC)c3OC)C2C1` (configuration not stated), the z-score is 8.86.

As to `CCOC(=O)N1CCC(NC2CCCCCCC2)CC1`, the z-score is 0.8.

With `COc1cc(OC)c(OC)cc1C#N`, the z-score was 0.13.

In the case of `N#Cc1cc([N+](=O)[O-])ccc1N1CCCC1`, the z-score was -5.65 (active).

For the compound `O=C1S/C(=C\c2ccc(N3CCOCC3)o2)C(=O)N1Cc1c(F)cccc1Cl`, the z-score is 14.9.

Turning to `CCCN1C(=O)/C(=C\C=C2\N(CC)c3ccccc3C2(C)C)SC1=S`, the z-score was 17.2.

`COc1ccc(C2C(Oc3ccccc3C)C(=O)N2Cc2ccc(F)cc2)cc1OC` (configuration not stated): the z-score is -5.19 (active).

`Cc1cccc(NC(=O)COc2cccc3c2CCN(Cc2ccccc2)C3=O)c1C`: the z-score was -3.66 (active).

`CCNC(=S)N/N=C/c1ccc(-c2ccccc2)o1`: the z-score was -3.35 (active).

`COc1ccc(Cl)cc1NC(=O)CN1CCC(n2nnc3cc(C)ccc32)CC1`: the z-score was -4.05 (active).

As for `Cc1cc2nc3c(=O)n(Cc4ccccc4)c(=O)[nH]c3nc2cc1N`, the z-score is 12.1.

Regarding `Cc1cc2nc(C3CCN(Cc4nnnn4Cc4cccs4)CC3)[nH]c2cc1C`, the z-score was -3.92 (active).

Consider `CCCS(=O)(=O)N1CCC(C(=O)NCCC(C)C)CC1`, for which the z-score was 3.11.

Turning to `CCOC(=O)C1=C(C)OC(N)=C(C#N)C1c1cc(SCC)oc1C` (configuration not stated), the z-score was 0.96.

Regarding `Cc1ccc(S(=O)(=O)CCC(=O)NCCN2C(=O)S/C(=C/c3ccc(F)cc3)C2=O)cc1`, the z-score is -5.68 (active).

Consider `Clc1ccc(CSc2nnc(/C=C/c3ccccc3)o2)cc1`, for which the z-score is -4.41 (active).

Regarding `N#Cc1cccc(NC(=O)CSc2ccc3c4c(cccc24)C(=O)c2ccccc2-3)c1`, the z-score is 4.94.

As to `CCn1cc(C(=O)O)c(=O)c2cc(F)c(N3CCN(C)CC3)cc21`, the z-score is -0.61.

Consider `CC(C)NC(=O)N1CCN(c2ccncc2S(=O)(=O)N2CCOCC2)CC1`, for which the z-score was 5.83.

On to `COc1ccc(C2CC(C(F)(F)F)n3nc(C(=O)NCc4cn(C)nc4C)c(Cl)c3N2)cc1` (configuration not stated), for which the z-score was -9.71 (active).

As to `C#CC(C)(C)NC(=O)CSc1nc2c(c(=O)n(C)c(=O)n2C)n1CCCC`, the z-score is -7.25 (active).

For `CN(C)c1ccc(/C=C2\N=C(c3ccc(Cl)c([N+](=O)[O-])c3)NC2=O)cc1`, the z-score was 4.65.

Consider `COc1ccccc1-c1c(C)c(C)nc(N)c1C#N`, for which the z-score is -0.95.

For the compound `CC(C)SC1=NC(C)(C)C=C(/C=C/c2ccc(Cl)cc2Cl)N1`, the z-score was 3.58.

For `CC(C)CCn1nc(C(=O)Nc2nc3c(s2)CCCC3)c2ccccc2c1=O`, the z-score is -3.57 (active).

Turning to `Cc1cccc2cc3c(N)c(C(=O)N4CCCc5ccccc54)sc3nc12`, the z-score is 6.25.

Regarding `CN1C2CCC1/C(=C/c1cccn1C)C(=O)/C2=C\c1cccn1C`, the z-score is 3.1.

`CN(C)CCCN(C(=O)COc1ccc(Cl)cc1)c1nc2ccc(F)cc2s1`: the z-score was 1.61.

With `S=c1[nH]c2ccc(Cl)cc2[nH]1`, the z-score is 1.33.

On to `CCOc1ccccc1N=C1NC(=O)CS1`, for which the z-score is -6.97 (active).

Take `CCN(CC)c1ccc2cc(-c3nc(-c4ccc(OC)cc4)cs3)c(=O)oc2c1`: the z-score is 17.

As to `COC(=O)CSc1nc2ncc(Cl)cc2[nH]1`, the z-score was -4.43 (active).

Take `NC(=O)c1ccc(N2CCN(c3ccc(O)cc3)CC2)c([N+](=O)[O-])c1`: the z-score is -3.43 (active).

Take `Cc1n[nH]c(C)c1S(=O)(=O)N1CCCC(C(=O)N2CCN(c3ccc(Cl)cc3)CC2)C1` (configuration not stated): the z-score was -3.2 (active).

As for `Cc1ccc(C)c(Cn2c(C)nc3c(sc(=S)n3-c3ccccc3)c2=O)c1`, the z-score is 2.17.

In the case of `COc1ccc(/C(O)=C/c2nc3ccc(C(=O)NCCc4cccc(C)c4)cc3[nH]c2=O)cc1OC`, the z-score was 4.75.

On to `CCOC(=O)c1c(C)nn(Cc2cccc(Cl)c2)c1N`, for which the z-score is -5.31 (active).

As for `CCOC(=O)C1C(=O)CC(C)(O)C(C(=O)OCC)C1c1ccccc1` (configuration not stated), the z-score was 0.91.

Turning to `Cc1ccc(CN2CCN(/N=C/C=C/c3ccccc3[N+](=O)[O-])CC2)cc1`, the z-score was -4.13 (active).

Take `COc1ccc(C2=CC(c3ccc(OC)c(OC)c3)n3nnnc3N2)c(OC)c1` (configuration not stated): the z-score is -3.02 (active).

Consider `Cc1ccc(C(C)C)c(OCc2nn(CC(=O)c3ccc(Cl)cc3)c3[n+]2CCCCC3)c1`, for which the z-score was -4.3 (active).

In the case of `CC(C)(CNS(=O)(=O)c1ccc(Cl)cc1)N1CCCCC1`, the z-score was 3.62.

With `CN(C)S(=O)(=O)c1ccc(NC(=O)C2COc3ccccc3O2)cc1` (configuration not stated), the z-score was 2.

`Cc1cc(C)c(C#N)c(SCC2COc3ccccc3O2)n1` (configuration not stated): the z-score was 3.48.

Take `Nn1c(=O)[nH]c2ccccc2c1=O`: the z-score is -0.08.

Consider `CN(CCCNC(=O)CN1C(=O)CC(C)(C)S(=O)(=O)c2ccccc21)C1CCCCC1`, for which the z-score was 3.03.

Take `CC(C)(C)c1ccc(C(=O)c2c[nH]c(C(=O)NCC3CCCO3)c2)cc1` (configuration not stated): the z-score is -4.57 (active).

`CC(=O)Cc1cc(O)c2ccccc2c1OC(=O)c1ccc(Br)cc1`: the z-score was 8.75.

In the case of `COc1ccc(C2C(C(=O)N3CCOCC3)CCC(=O)N2c2ccc(OC)cc2)cc1` (configuration not stated), the z-score is 3.73.

Regarding `N/C(=N\OC(=O)C1CCCCC1)c1cccc([N+](=O)[O-])c1`, the z-score was 3.01.

In the case of `COc1ccc(OC)c(/C(O)=C/C(=O)C(=O)Nc2cc(C)cc(C)c2)c1`, the z-score was -5.01 (active).

With `CCC(/C=C1\Sc2ccc(OC)cc2N1CC)=C\c1sc2ccc(OC)cc2[n+]1CCCS(=O)(=O)[O-]`, the z-score is -3.29 (active).

Regarding `CCN1CCN(c2cc(C)c3cc(NC(=O)Cc4ccccc4OC)ccc3n2)CC1`, the z-score is -4.89 (active).

Turning to `S=C(Nc1ccc(Oc2ccc(NC(=S)NC3CCCCC3)cc2)cc1)NC1CCCCC1`, the z-score is -5.62 (active).

For the compound `O=C(NCCCN1CCN(Cc2ccccc2)CC1)C1CCN(c2nnc(-n3cccc3)s2)CC1`, the z-score was -4.79 (active).

`O=C(O)CCC(=O)N1CC=C(c2ccccc2)CC1`: the z-score is -3.14 (active).

On to `COc1ccccc1NC(=O)COC(=O)C1CC2C=CC1C2` (configuration not stated), for which the z-score was 3.01.

Regarding `Cc1nn(C)c(C)c1S(=O)(=O)N(CC(=O)Nc1nccs1)c1ccc(C(C)C)cc1`, the z-score is 3.98.

Consider `CCOc1cc2[nH]c(=O)n(Cc3ccc(C(=O)NCCOC)cc3)c(=O)c2cc1OCC`, for which the z-score is 1.15.

Consider `Cc1ccn2cc(-c3ccc(S(=O)(=O)N4CCOCC4)cc3)nc2c1`, for which the z-score was -0.88.

The values are drawn from PubChem BioAssay AID1628 (Sanford-Burnham Center for Chemical Genomics, 2009).
